# Screens as filed in PubChem.
# Most compounds without a hit are left out; they make up all but 5.6% or so of the library.
# PHOSPHO1 inh = PubChem AID 1565. recombinant PHOSPHO1, absorbance phosphatase assay. inhibition, % at 13.3 µM. hit rate 1.1% among 290,000; in the data active = inhibition above about 60%
# Target sequence (Q8TCT1 whole entry, looked up): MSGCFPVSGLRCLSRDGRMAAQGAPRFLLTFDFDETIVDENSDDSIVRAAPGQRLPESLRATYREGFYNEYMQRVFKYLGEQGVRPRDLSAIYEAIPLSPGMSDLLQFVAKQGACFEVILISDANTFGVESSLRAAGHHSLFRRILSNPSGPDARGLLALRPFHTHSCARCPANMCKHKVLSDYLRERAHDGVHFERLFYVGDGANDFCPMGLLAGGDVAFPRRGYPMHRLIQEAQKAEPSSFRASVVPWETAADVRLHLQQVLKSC
# ALR inh = inhibitors of human ALR sulfhydryl oxidase, primary screen, biochemical, H2O2 detection, HRP-luminol luminescence, single point | FAD-linked sulfhydryl oxidase ALR (Homo sapiens), P55789 | purified ALR, DTT oxidation | inhibition, % (no concentration beside the values) | hit rate 3.8% among 290,000;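 active = mean replicate inhibition above about 79%, with every replicate also reaching it, limit read from the data; inconclusive = only one of the two criteria met; inactive = mean below limit and not every replicate reaching it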
# PfM18AAP inh-1 = PfM18AAP inhibitors, malaria aminopeptidase, primary screen, biochemical, QFRET, recombinant enzyme; H-Glu-NHMec fluorogenic cleavage; inhibition, % at 7.35 µM; hit rate 1.2% among 290,000; AID 1822, 2009;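 active = inhibition above the campaign mean inhibition over all tested compounds plus 3 SD, cut at about 28% in these data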;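 note: 0% = plate median of test compound wells and 100% = 2 mM ZnCl2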
# PfG6PD inh = PfG6PD enzyme inhibitors, primary screen, biochemical, fluorescence intensity, uHTS; glucose-6-phosphate dehydrogenase-6-phosphogluconolactonase (Plasmodium falciparum 3D7); PfGluPho enzyme, NADPH resazurin-diaphorase fluorescence; inhibition, % at 20 µM; hit rate 0.78% among 350,000; AID 504690, 2011;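 active = inhibition reaching at least a set limit at 20 µM in the primary screen, cut at about 59% in these data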;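 note: 0% = DMSO wells with substrate and 100% = DMSO wells lacking glucose-6-phosphate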
# Cardio protect = cardioprotection against H2O2-induced cell death, primary screen, uHTS, H9c2 cells, ATPLite luminescence; H9c2 cardiomyocytes, H2O2 injury protection, 2 h; protection from H2O2 cell death, % at 20 µM; hit rate 0.63% among 360,000;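 active = compounds giving at least 50% protection of heart cells from peroxide-induced death in the single-dose screen, raw or plate-pattern-corrected value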;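 note: 0% = DMSO wells with peroxide and 100% = DMSO wells without peroxide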
# PfM18AAP inh-2 = PfM18AAP inhibitors, malaria aminopeptidase, confirmation, biochemical, QFRET, recombinant enzyme, triplicate | shares compounds with PfM18AAP inh-1 | H-Glu-NHMec fluorogenic cleavage | inhibition, % at 7.35 µM | hit rate 28% among 2,400;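 active = mean inhibition over replicate wells above the hit cutoff set for the earlier primary screen, cut at about 29% in these data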;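 note: 0% = median of test compound wells and 100% = 2 mM ZnCl2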
# CTSL1 counter = cathepsin L1 inhibitors, retest, confirmation, counter-screen for PFM18AAP inhibitor project, biochemical, QFRET, triplicate | shares compounds with PfM18AAP inh-1 | purified cathepsin L1, Z-Leu-Arg-MCA fluorescence | inhibition, % at 5.96 µM | 2,400 tested, under 10 active | AID 2178, 2009;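 active = average inhibition across replicates above the hit cutoff set in the earlier primary screen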;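 note: 0% = median of test compound wells and 100% = Z-Phe-Ala-diazomethylketone 1 µM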
# Target sequence (P07711 whole entry, looked up): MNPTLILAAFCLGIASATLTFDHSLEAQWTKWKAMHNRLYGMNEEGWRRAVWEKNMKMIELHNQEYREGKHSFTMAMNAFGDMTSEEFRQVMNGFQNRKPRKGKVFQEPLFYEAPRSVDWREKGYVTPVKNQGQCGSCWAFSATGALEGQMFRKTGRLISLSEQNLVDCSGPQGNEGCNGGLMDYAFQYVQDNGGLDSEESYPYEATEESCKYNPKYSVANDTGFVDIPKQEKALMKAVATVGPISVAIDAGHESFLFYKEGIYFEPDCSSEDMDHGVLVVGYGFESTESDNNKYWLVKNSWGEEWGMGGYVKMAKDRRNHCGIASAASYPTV
# * hit, by the source's call; ? = inconclusive; nt = no result shown.
SMILES,PHOSPHO1 inh,ALR inh,PfM18AAP inh-1,PfG6PD inh,Cardio protect,PfM18AAP inh-2,CTSL1 counter
CC(Sc1nc(O)c(-c2ccccc2)c(=O)[nH]1)C(=O)Nc1ccc(Cl)cc1 (stereo not given),-3.0,nt,-3.0,-19.7,7.1,nt,nt
Cc1ccc(-c2nc(N/N=C/c3ccncc3)c3ccccc3n2)cc1,-1.7,45.3,42.7*,14.5,-25.9,-69.2,1.3
COc1ccc(N(C(=O)CSCC(=O)Nc2cc(C)on2)C(C(=O)NC2CCCCC2)c2ccc(O)c(O)c2)cc1 (stereo not given),-18.2,85.0*,60.5*,-14.9,16.7,48.2*,1.1
Cc1cccc(NC(=O)CSc2nc3ccccc3o2)c1,3.6,-13.3,-9.3,7.6,-4.6,nt,nt
O=C1CCCN1CCC(=O)N1CCCC(Nc2ccc(F)cc2)C1 (stereo not given),32.8,46.3,1.5,15.1,-2.0,nt,nt
CC(C)Cn1c(-c2ccccc2F)n[nH]c1=S,-17.2,5.1,32.5*,53.8,8.6,1.3,-0.9
CCOC(=O)Cc1csc(NC(=O)NC2(C(F)(F)F)Oc3ccc(Cl)cc3O2)n1 (stereo not given),1.9,?,96.5*,25.5,62.3*,73.2*,-1.5
CC(=O)Oc1ccc2c(=O)c(Oc3ccccc3)c(C)oc2c1OC(C)=O,1.0,99.5*,44.3*,-3.4,64.6*,18.8,-6.6
Cc1c(C(=O)NNC(=O)c2cccnc2)cccc1[N+](=O)[O-],nt,0.5,nt,-1.5,5.8,nt,nt
Cc1ccc(C(=O)N/N=C/c2ccc(OC(=O)c3ccccc3Cl)cc2)cn1,18.7,-14.8,12.1,-6.4,30.1,nt,nt
CCOc1c(Nc2ccccc2O)c(=O)c1=O,-12.2,40.4,34.6*,6.8,7.4,-28.5,1.3
O=C(N/N=C/c1coc2ccc(Cl)cc2c1=O)c1ccncc1,47.7,-3.8,26.3,10.0,-0.2,nt,nt
O=C1NN(c2ccccc2)C(=O)/C1=C/c1ccc(Sc2ccc(Cl)cc2)o1,20.4,9.7,-5.6,3.7,-14.9,nt,nt
O=C(N/N=C/c1ccc(O)c(O)c1)NC12CC3CC(CC(C3)C1)C2,7.1,99.3*,47.7*,1.0,23.7,13.0,-0.7
COc1cccc(C(NC(=O)c2ccccc2F)NC(=O)c2ccccc2F)c1,15.9,0.9,-0.2,-4.6,5.1,nt,nt
O=C(O)c1cc([N+](=O)[O-])c(N2CCCC2)c([N+](=O)[O-])c1,-8.8,10.4,38.1*,15.6,8.8,13.5,0.2
O=C(CCNC(=O)c1ccccc1Cl)Nc1cc(S(=O)(=O)N2CCOCC2)ccc1N1CCCC1,33.4,-6.1,-1.0,-10.7,8.2,nt,nt
O=C1C2C3C=CC(CC3)C2C(=O)N1/N=C/c1ccc(O)c(O)c1 (stereo not given),5.8,nt,53.7*,-20.0,6.4,44.6*,-0.9
COC(=O)C1=C(C)N(CCc2cc(OC)c(OC)c(OC)c2)C(=O)N[C@H]1c1ccccc1,nt,-0.6,nt,-3.3,8.0,nt,nt
Cc1nc2ccccc2n1Cc1n[nH]c(=S)n1-c1ccc(Cl)cc1,2.1,44.4,38.8*,4.6,5.5,-2.6,-0.3
CC(C)Oc1ccc(C(=O)NCC(=O)N2CCN(S(=O)(=O)/C=C/c3ccccc3)CC2)cc1,nt,nt,nt,-3.2,-8.2,nt,nt
Cc1ccc(CNC(=O)C2CCC(=O)N(Cc3ccc(Cl)cc3)C2)cc1F (stereo not given),-1.4,-11.4,-1.9,7.4,-5.0,nt,nt
COc1ccc(NC(=O)CSc2nncc3ccccc23)cc1,20.2,71.4,0.3,-17.8,9.8,nt,nt
CCOc1ccc(C(=O)Cc2ccccc2)cc1,nt,nt,nt,8.3,-1.8,nt,nt
O=c1c2ccccc2cnn1Cc1n[nH]c(=S)n1-c1ccc(Cl)cc1,18.5,?,34.9*,45.4,3.0,4.9,-8.3
SMILES,PHOSPHO1 inh,ALR inh,PfM18AAP inh-1,PfG6PD inh,Cardio protect,PfM18AAP inh-2,CTSL1 counter
CCN(CC)CCn1c(=S)[nH]c2cc(C(=O)NCCc3ccc(OC)c(OC)c3)ccc2c1=O,nt,nt,nt,-9.7,7.1,nt,nt
COc1nc(Cl)cn(-c2ccc(C)cc2)c1=O,-5.0,-4.7,-8.5,6.7,-6.2,nt,nt
S=c1[nH]c(-c2ccccc2)cn1/N=C/c1ccccc1Br,-110.8,0.9,32.8*,34.6,-10.5,23.9,3.2
COc1cc(OC)cc(C(=O)Nn2cnnc2)c1,41.6,-5.7,35.6*,-9.1,2.8,29.7*,2.5
CCOC(=O)N1CCN(S(=O)(=O)c2ccc(C(=O)N(CCN(C)C)c3nc4ccc(Cl)cc4s3)cc2)CC1,22.2,-0.5,1.1,-15.3,-5.3,nt,nt
Cc1cc(NC(=O)CSCC(=O)N(c2cccc(Cl)c2)C(C(=O)NC2CCCCC2)c2ccc(O)c(O)c2)no1 (stereo not given),-4.0,99.0*,57.4*,-20.7,13.8,42.9*,0.2
CN(C)S(=O)(=O)c1cc(NC(=O)COC(=O)c2nc(Cl)ccc2Cl)ccc1Cl,nt,3.8,nt,10.0,2.4,nt,nt
O=C1OC(Nc2ccc3c(c2)OCO3)c2ccccc21 (stereo not given),-5.5,99.1*,45.3*,56.7,17.8,21.5,3.7
COc1cc(OC)cc(C(=O)NNC(=O)CCC2CCCC2)c1,nt,-0.6,nt,-12.2,-4.9,nt,nt
CCC(=O)Nc1ccc(N2CCN(C(=O)c3cccs3)CC2)cc1,20.6,-8.3,-0.3,-10.0,-7.5,nt,nt
CCn1c(SCC(=O)c2ccc(O)c(O)c2)nnc1-c1ccc(C)cc1,81.3*,67.5,43.1*,-53.5,46.3,18.5,-8.7
O=C(CN1CCN(S(=O)(=O)c2ccc(Cl)cc2)CC1)c1ccc(O)c(O)c1,36.8,98.8*,69.8*,-1.9,45.1,39.4*,0.0
Oc1ccc(/C=N/n2cc(-c3ccccc3)[nH]c2=S)cc1,1.8,98.8*,61.1*,37.2,24.3,41.5*,4.2
CC(=O)c1c(C(C)=O)c(C)n(-c2ccc(N)c(C)c2)c1C,27.6,nt,32.4*,-13.0,-0.7,-40.4,0.0
O=C1CC(c2ccco2)CC(O)=C1C=Nc1cc(Cl)ccc1O (stereo not given),-8.1,1.8,33.2*,-12.2,25.7,-10.3,0.2
Cc1ccc(S(=O)(=O)Nc2nc(C)cc(NN)n2)cc1,18.8,2.3,39.8*,-18.8,9.2,29.2*,-1.1
COc1c(Br)cc(/C=N/n2c(-c3ccccc3)n[nH]c2=S)c(O)c1Br,nt,22.1,45.0*,22.2,63.5*,-9.1,-3.0
CC(C)CN1CCNC(=O)C1CC(=O)NCCCN1CCCc2ccccc21 (stereo not given),36.7,71.9,10.4,-2.9,-8.1,nt,nt
CC(=O)c1cccc(N=c2scc(-c3ccc(S(=O)(=O)N4CCOCC4)cc3)n2CCO)c1,-10.6,3.6,50.5*,47.0,-18.4,-35.5,0.4
O=C1c2ccccc2C(=O)N1/N=C/c1ccc(O)c(O)c1,0.8,98.7*,56.7*,-22.7,62.3*,68.3*,5.2
